High-throughput results deposited in PubChem BioAssay by several laboratories.
Most compounds without a hit are left out; they make up all but 1.1% or so of the library.
PrP UTR inh – inhibition of PrP 5' UTR reporter expression. AID 488862, 2010. cell-based PrP 5' UTR mRNA reporter, plate reader. actives 0.35% (n = 340,000). inhibition, % (test concentration not listed); in the data active = inhibition above about 52%; note: 0 = median of the neutral control wells
MazF activator – activators of E. coli MazEF toxin-antitoxin RNase, primary screen, biochemical, fluorescence, uHTS | activation, % at 20 µM | FAM/BHQ RNA-DNA oligo cleavage fluorescence, 5 h | actives 0.32% (n = 350,000) | Endoribonuclease toxin MazF (Escherichia coli (strain K12)), P0AE70; in the data active = activation above about 50%
Target sequence (P0AE70 whole entry, looked up): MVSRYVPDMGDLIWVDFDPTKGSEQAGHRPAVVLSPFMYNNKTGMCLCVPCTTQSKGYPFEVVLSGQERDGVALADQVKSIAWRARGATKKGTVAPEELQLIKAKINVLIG
BJeLR lethal – MLPCN primary cell-based screen for lethality selective to Ras in HRASV12 cells; BJeLR (HRASV12) viability, CellTiter-Glo ATP luminescence, 48 h; inhibition, % (no concentration beside the values); actives 0.17% (n = 300,000); in the data active = inhibition above about 50%
PrPC surface inh – inhibitors of human cell surface prion protein PrPC, primary screen, cell-based, TR-FRET | Major prion protein (Homo sapiens), P04156 | TR-FRET read-out | inhibition, % at 13.8 µM | actives 0.43% (n = 370,000); in the data active = inhibition above about 24%; note: 0% = median of the test wells and 100% = reference compound wells
Active calls of the source: *; . = not tested or not shown; + = active, no number.

SMILES | PrP UTR inh | MazF activator | BJeLR lethal | PrPC surface inh
Cc1nnc2nc(N)[nH]n2c1=O | . | . | . | -8
COc1ccc(CNC(=O)C(c2ccncc2)N(C(=O)Cc2cccs2)c2ccccc2)cc1 (stereo not drawn) | -13 | 6 | . | -1
Cc1ccc(S(=O)(=O)NCc2ccc3c(c2)OCO3)cc1 | . | . | . | 6
ClC1=C(Cl)C(Cl)=C(Cl)C1=C/C=C/c1ccccc1 | -21 | -6 | 89* | -9
COC(=O)c1cc(-c2ccccc2)c(=O)n2c1CCC2 | . | . | . | 6
CCN1C(=S)SC(=O)C1=C1C=C(C)OC(C)=C1 | -51 | + | 1 | -5
COC(=O)[C@]12C[C@H](CC(=O)NCCC(C)C)C(=O)N(Cc3ccccc3)C1=C[C@H](C(C)(C)C)O[C@@H]2C | . | . | . | 8
CCCc1[nH]nc2c1C(c1ccc(O)c(OC)c1)C(C#N)=C(N)O2 (stereo not drawn) | -16 | 53* | -9 | -6
CN(N=Cc1ccc([N+](=O)[O-])cc1)c1ccccn1 | . | + | . | 1
COc1cc(OC)cc(-c2cc3nc(C)c(CCC(=O)NC(C)CCc4ccco4)c(C)n3n2)c1 (stereo not drawn) | 1 | 4 | -2 | -4
COc1ccc(-c2cc(=O)oc3c(C)c(OC(=O)c4cccs4)ccc23)cc1 | -5 | 109* | . | -2
COc1ccccc1Nc1nc2ccc(C)cc2cc1C#N | -8 | 78* | -3 | -7
N/C(=N\OC(=O)c1cc([N+](=O)[O-])ccc1Cl)c1ccccn1 | -22 | 1 | 3 | -16
COC(=O)C1=C(C)N(Cc2ccccc2C(F)(F)F)C(=NCC2CC2)NC1c1ccc(F)cc1 (stereo not drawn) | . | . | . | -13
CCOC(=O)[C@]12CCCC=C1N(CCCOC)C(=O)[C@@H]2CC(=O)NCCc1ccccc1OC | . | . | . | -3
O=C(Nc1nc(-c2ccccn2)cs1)c1cc(S(=O)(=O)N2CCOCC2)ccc1F | 4 | -9 | . | -2
O=C(Nc1ccccc1N1CCCC1)c1ccc(Br)o1 | -18 | 8 | -7 | 3
COC(=O)CSc1nc2cc(C)cc(C)c2cc1C#N | -62 | 131* | -6 | -2
O=C(Nc1ccc2c(c1)OCO2)Nc1ccc2c(c1)OCO2 | -46 | 2 | 12 | 9
CCc1nnc(NC(=O)CSc2nc(-c3ccc(F)cc3)cc(-c3ccccc3)c2C#N)s1 | -23 | 63* | . | 6
C/C(=N/NS(=O)(=O)c1cccc([N+](=O)[O-])c1)c1c[nH]c2ccccc12 | -153 | 56* | 8 | -5
O=[N+]([O-])c1ccc(/C=N/n2c(CO)nc3ccccc32)s1 | -4 | 99* | 3 | -10
C=CCN=C1NC(CCc2ccccc2)C(C(=O)OC)=C(C)N1Cc1cccc(C(F)(F)F)c1 (stereo not drawn) | . | . | . | -14
CCOC(=O)CSC1=C(C#N)C(c2ccc(Cl)cc2)CC(=O)N1 (stereo not drawn) | -24 | 0 | 6 | 8
CCCN1C(=O)c2[nH]nc(-c3ccccc3)c2C1c1ccc(Br)cc1 (stereo not drawn) | . | . | . | 7
SMILES | PrP UTR inh | MazF activator | BJeLR lethal | PrPC surface inh
C=CCn1c(=O)/c(=C\c2ccccn2)s/c1=C(/C#N)C(=O)NCC1CCCO1 (stereo not drawn) | -19 | 264* | -5 | 8
CC(C)(C)OC(=O)N1CCC[C@@H]1C(=O)NCc1ccccc1 | . | . | . | 2
C=CCN1C(=O)[C@H](CC(=O)NCc2ccccc2)[C@@]2(C(=O)OCC)CCCC=C12 | . | . | . | -1
CC(c1ccccc1)n1cc(C(=O)N2CCCC2)nn1 (stereo not drawn) | . | . | . | 1
Cc1nc2sc(C(=O)OCC(=O)N3c4ccccc4CC3C)c(C)c2c(=O)[nH]1 (stereo not drawn) | -13 | 72* | -2 | 0
COc1ccc(CCNC(=O)c2ccc3c(c2)OCCO3)cc1 | -45 | -8 | 0 | 4
O=C(O)CC/C(=C\c1ccc2c(c1)OCO2)c1nc2ccccc2s1 | -2 | 60* | -4 | -2
Brc1nc(-c2ccccc2)nc(-c2ccccc2)c1Br | . | -11 | 51* | -1
COc1ccc(Cc2nnc(NC(=O)c3ccc(OC)c(OC)c3)s2)cc1 | -17 | 1 | 11 | -1
COc1cccc(CSc2nc3ccccc3cc2C=O)c1 | -2 | -11 | 58* | 0
CC(C)Cc1nc2oc3c(N4CCN(CCO)CC4)ncnc3c2c2c1CCCC2 | 5 | -1 | -17 | -3
CCN(C(=O)COC(=O)c1ccc(Sc2ncn[nH]2)c([N+](=O)[O-])c1)c1ccccc1 | . | . | . | -10
O=C(NCC1(N2CCCCC2)CCCCC1)c1ccc(NS(=O)(=O)c2ccccc2)cc1 | -16 | 4 | -1 | -8
CS(=O)(=O)c1nc(-c2ccccc2)cc(C(F)(F)F)n1 | -6 | 11 | 17 | 29*
O=C(O)c1cccc(N/N=C/c2ccc(-c3ccccc3)cc2)c1 | -5 | -11 | 7 | -5
COc1ccccc1Nc1nc2c(C)cccc2cc1C#N | -15 | 98* | -3 | -6
Cc1cc(C)c(S(=O)(=O)N2C[C@H]3CON(C)[C@H]3C[C@H]2c2ccc(-n3ccnc3)cc2)c(C)c1 | . | . | . | 2
c1coc(Cn2nnnc2CN2CCN(C3CCCC3)CC2)c1 | -17 | 102* | 2 | -2
CC(=O)c1ccc(-c2cc(C(C)=O)c3n(c2=O)CCC3)cc1 | . | . | . | -2
N#CC(C(=O)NCCc1ccccc1)c1nc2ccccc2nc1N1CCOCC1 (stereo not drawn) | -9 | 928* | 8 | 2
CCCC1CCC2(CCCN2CCOC(=S)Nc2cccc(Cl)c2)CC1 (stereo not drawn) | . | . | . | 5
COC(=O)C1CN(CC(C)C)CCS(=O)(=O)N1Cc1ccc(OC)cc1 (stereo not drawn) | . | . | . | 7
COc1ccc(CCNC(=O)c2ccc(-c3ccc([N+](=O)[O-])cc3)o2)cc1OC | -19 | 59* | -4 | -21
COc1ccccc1NC1=C(NC(C)=O)C(=O)c2ccccc2C1=O | -9 | 218* | -3 | -61
N#C/C(=C\c1ccco1)c1nc2ccccc2s1 | -115 | 54* | 16 | -16
SMILES | PrP UTR inh | MazF activator | BJeLR lethal | PrPC surface inh
COc1ccc(C2=CC(=O)C=CC2=O)cc1 | -15 | . | 99* | .
COc1cccc(N2CCN(C(=O)CCn3nnc4ccccc43)CC2)c1 | . | . | . | 6
N#CC(C(=O)NCc1ccccc1)c1nc2ccccc2nc1N1CCCC1 (stereo not drawn) | -9 | + | -13 | 0
Cc1ccc(O)c(C(=O)c2cc(C#N)c3nc4ccccc4n3c2)c1 | -21 | 90* | 13 | 12
OC(c1ccc(OCc2ccccc2)cc1)c1nnc(-c2ccccc2)o1 (stereo not drawn) | -13 | 96* | 0 | 6
CC1=CC(=O)C=C(C)C1=NOc1ccccc1[N+](=O)[O-] | -27 | 12 | 51* | 4
